# Measured values from PubChem BioAssay (NCATS).
# Results filed as inconclusive are left out. Where a call stands in place of a potency, no number is given. Activity calls are given as the source filed them. Calls follow the shape of the dose curve; as a rule, active = well fitted inhibition curve with a large enough effect; inconclusive = small, poorly fitted or top-dose-only effect; inactive = flat fitted curve, though single readings scatter.
# Molecular target: Phospholipid hydroperoxide glutathione peroxidase GPX4 (Homo sapiens) (UniProt P36969)
# Sequence (P36969 whole entry, looked up): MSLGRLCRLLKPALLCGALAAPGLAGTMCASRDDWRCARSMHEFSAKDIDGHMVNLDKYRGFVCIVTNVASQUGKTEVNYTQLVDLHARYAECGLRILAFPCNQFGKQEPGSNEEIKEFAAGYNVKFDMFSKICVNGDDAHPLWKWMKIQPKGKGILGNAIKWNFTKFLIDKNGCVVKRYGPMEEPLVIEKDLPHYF
# Test: Primary qHTS Assay for Inhibitors of Recombinant Selenoprotein Glutathione Peroxidase 4 (GPX4) (AID 1845192); also: nearly all actives have a fitted effect of over 65% in size
# Details: recombinant GPX4, GR-coupled NADPH fluorescence, 15 min; series mostly up to 50 µM
# Procedure, shortened: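 qHTS, GR-coupled: GPX4 200 nM + cpd 30 min RT → GSH 1 mM, NADPH 0.5 mM, GR 100 nM → CHP 0.5 mM start; fluor 340/450 at t0 and t15 min; no-enzyme wells as control.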
# Potency is read from the fitted curve at half-maximal effect.
row,SMILES,Potency
1,C[C@@H](O)[C@H]1C(=O)N2C(C(=O)O)=C(S[C@@H]3CN[C@H](CNS(N)(=O)=O)C3)[C@H](C)[C@H]12,inactive
2,CCCCC(CC)COC(=O)/C=C/c1ccc(OC)cc1 (stereo not drawn),inactive
3,O=C(Oc1cccc2cccnc12)c1ccccc1,inactive
4,OCCOCCN1CCN(C2=Nc3ccccc3Sc3ccccc32)CC1,inactive
5,COc1ccc(C(=O)c2ccccc2O)c(O)c1,inactive
6,COc1ccc(C(Cl)=C(c2ccc(OC)cc2)c2ccc(OC)cc2)cc1,inactive
7,CO[C@H]1C=CO[C@@]2(C)Oc3c(C)c(O)c4c(O)c(c(/C=N/N5CCN(C)CC5)c(O)c4c3C2=O)NC(=O)/C(C)=C\C=C[C@H](C)[C@H](O)[C@@H](C)[C@@H](O)[C@@H](C)[C@H](OC(C)=O)[C@@H]1C,17.8 µM (active)
8,CCCN(CCC)S(=O)(=O)c1ccc(C(=O)O)cc1,inactive
9,O=C(Nc1ccc([N+](=O)[O-])cc1)Nc1ccc([N+](=O)[O-])cc1,inactive
10,C[N+]1(C)CCC(=C(c2ccccc2)c2ccccc2)CC1,inactive
11,Cc1cc(NS(=O)(=O)c2ccc(N)cc2)nc(C)n1,inactive
12,O=C(O)P(=O)(O)O,inactive
13,O=C(Nc1cccc(C2=NCCN2)c1)Nc1cccc(C2=NCCN2)c1,inactive
14,CC1CCc2c(N3CCC(O)CC3)c(F)cc3c(=O)c(C(=O)O)cn1c23 (stereo not drawn),inactive
15,NC1CCN(c2nc3c(cc2F)c(=O)c(C(=O)O)cn3-c2ccc(F)cc2F)C1 (stereo not drawn),inactive
16,NC(=O)C1(N2CCCCC2)CCN(CCCC(=O)c2ccc(F)cc2)CC1,inactive
17,CN(C)CCN1C(=O)c2ccccc2N(C)c2ccccc21,inactive
18,COc1ccc(-c2cc(C(F)F)nn2-c2ccc(S(N)(=O)=O)cc2)cc1F,inactive
19,CCc1ccc(C(=O)C(C)CN2CCCCC2)cc1 (stereo not drawn),inactive

row,SMILES,Potency
1,CCCCCN=C(N)N/N=C/c1c[nH]c2ccc(OC)cc12,inactive
2,COc1cc(C(=O)NCc2ccc(OCCN(C)C)cc2)cc(OC)c1OC,inactive
3,CC(C)(C)NCC(O)COc1cccc2c1C[C@H](O)[C@H](O)C2 (stereo partly drawn),inactive
4,O=C(O)CCC(=O)Nc1ccc(S(=O)(=O)Nc2nccs2)cc1,inactive
5,CC(=O)Nc1ccc(S(=O)(=O)Nc2ccc([N+](=O)[O-])cc2)cc1,inactive
6,CCCCN1C[C@H](O)[C@@H](O)[C@H](O)[C@H]1CO,inactive
7,O=C(NC1CCN(CCc2c[nH]c3ccccc23)CC1)c1ccccc1,inactive
8,CC(C)Cc1ccc(CC(=O)O)cc1,inactive
9,CC(=O)O[C@]1(C(C)=O)CC[C@H]2[C@@H]3C=C(C)C4=CC(=O)CC[C@]4(C)[C@H]3CC[C@@]21C,inactive
10,c1ccc(CC2=NCCN2)cc1,inactive
11,CCOC(=O)c1ccc(N)cc1,inactive
12,COc1cc(N)c(Cl)cc1C(=O)NC1CCN(Cc2ccccc2)CC1,inactive
13,N#C/C(=C1\SCC(c2ccccc2Cl)S1)n1ccnc1 (stereo not drawn),inactive
14,O=C(O)CCNC(=O)c1ccccc1,inactive
15,C/C=C/c1ccc(O)c(OC)c1,inactive
16,O=C1c2cccc3c2[C@H](CCC3)CN1[C@@H]1CN2CCC1CC2,inactive
17,COC(=O)C(c1ccccc1Cl)N1CCc2sccc2C1 (stereo not drawn),inactive
18,CC[C@H](c1ccc(O)cc1)[C@@H](CC)c1ccc(O)cc1,inactive
19,Cc1c[nH]c2ccccc12,inactive
